In PubChem BioAssay AID504832 (National Center for Advancing Translational Sciences (NCATS), 2011):
Screen size: about 310,000 compounds; about 18,000 (5.8%) were called active. Another 22% or so got no clear call; they are omitted. The list comes from a sample in which actives are over-represented; it also holds similar structures and randomly drawn compounds. A number with no mark means an inactive call. Calls follow the shape of the dose curve; as a rule, active = well fitted inhibition curve with a large enough effect; inconclusive = small, poorly fitted or top-dose-only effect, or another doubt; inactive = no such curve, though single readings can be large or run the other way.

Test: Primary qHTS for delayed death inhibitors of the malarial parasite plastid, 48 hour incubation
Settings: P. falciparum luciferase growth in erythrocytes; series mostly up to 28.7 µM; activity change, negative = inhibition: at the top concentration
How it was run: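 Cell-based growth assay: transgenic P. falciparum expressing firefly luciferase, cultured in red cells within RPMI 1640 containing 0.5% w/v Albumax, 24 mM bicarbonate and gentamycin. A drop in luciferase activity indicates inhibition.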
% is scaled to controls: 0 for no effect and ±100 for the full control effect; potency is read from the fitted curve at half-maximal effect.

| Compound | activity change, negative = inhibition | Potency |
| --- | --- | --- |
| CN1CN(C)c2ccc([N+](=O)[O-])c3cccc1c23 | 34.5% | – |
| CCCN1CCN(C(=O)CCCNC(=O)c2ccc(Cl)cc2)CC1 | -0.322% | – |
| Cc1ccc(CNC(=O)c2cc(-c3ccccc3C)n(CC3CC(c4cccc([N+](=O)[O-])c4)=NO3)n2)cc1 (configuration not stated) | – | 5.22 µM (active) |
| CN(Cc1cccc2ncccc12)C(=O)CC1C(=O)NCCN1Cc1ccc(F)cc1 (configuration not stated) | -6.35% | – |
| COc1ccc(C(=O)NCC(=O)N/N=C/c2ccc([N+](=O)[O-])s2)cc1OC | -25.4% | – |
| CCOc1ccc(C(=O)NC(=S)Nc2ccc(N3CCOCC3)c(Cl)c2)cc1[N+](=O)[O-] | 0.0077% | – |
| CN(C)CCN(Cc1ccccc1)S(=O)(=O)c1csc(C(N)=O)c1 | 34.9% | – |
| COc1ccc(OCC(=O)OCC(=O)Nc2ccc(S(=O)(=O)N3CCCCC3)cc2)cc1 | -10.4% | – |
| COc1ccc(CCNC(=O)Cc2ccc(C)cc2)cc1OC | -4.17% | – |
| CCN(CC(=O)Nc1ccc2c(c1)OCO2)S(=O)(=O)c1ccccc1 | 4.03% | – |
| Cc1[nH][nH]c(=O)c1C(c1ccc2c(c1)OCO2)c1c(C)[nH][nH]c1=O | 0.59% | – |
| C/C(=N\NC(=O)Cc1ccc(F)cc1)c1ccc(F)cc1 | 7.34% | – |
| Cc1ccc(NC(=O)Cc2nc(COC(=O)C(C)NS(=O)(=O)c3ccc(C)cc3)cs2)cc1 (configuration not stated) | -17.5% | – |
| COc1ccc(CNc2cc(C)cc(C)c2)cc1OC | 72.2% | – |
| COc1cccc(NC(=O)N2CCC(NC(=O)C(Cc3cccc(C)c3)NC(C)=O)CC2)c1 (configuration not stated) | -8.06% | – |
| CN(c1ccccc1)S(=O)(=O)c1cccc(NC(=O)Cc2c(F)cccc2Cl)c1 | -25.5% | – |
| CC(C)(C)N(Cc1ccccc1)C(=O)c1ccncc1 | 11.2% | – |
| COc1ccc(/C=C/C(=O)c2ccc(NS(=O)(=O)c3ccc(C)cc3)cc2)cc1O | – | 14.7 µM (active) |
| Cc1ccc(C(=O)C(C)OC(=O)Cc2n[nH]c(=O)c3ccccc23)cc1C (configuration not stated) | 9.11% | – |
| CC1(C(=O)OCC(=O)Nc2ncc(Cl)cc2Cl)CC1(Cl)Cl (configuration not stated) | 1.62% | – |
| COc1ccc(NC(=S)NCCN2CCC(C)CC2)cc1 | 17.2% [at 5.75 µM] | – |
| CC(=O)c1ccc(NC(=O)CCNS(=O)(=O)c2cc(Br)cnc2N)cc1 | 5.08% | – |
| O=C(Cc1cccs1)Nc1ccc([N+](=O)[O-])cc1 | -2.04% | – |
| O=C(Nc1sc2c(c1C(=O)O)CCC2)c1ccccc1F | 50.4% | – |
| CSc1nccc(NC(=O)c2ccc(C(C)(C)C)cc2)n1 | 26.8% | – |
| COC(=O)c1cccc(N(CC(=O)NCC2CCCO2)C(=O)CCC(=O)Nc2cc(C)on2)c1 (configuration not stated) | 7.34% | – |

| Compound | activity change, negative = inhibition | Potency |
| --- | --- | --- |
| Cc1nnc(N/N=C/c2ccccn2)[nH]c1=O | – | 2.33 µM (active) |
| CCOc1ccc(CN2CCNC(=O)C2CC(=O)NCCCC2CCCC2)cc1 (configuration not stated) | 13.3% | – |
| O=C(CCCO)N/N=C/c1cc(Br)ccc1O | -7.77% | – |
| O=C(Nc1cccc(NC(=O)c2cccc(F)c2)c1)c1ccccc1 | 0% [at 0.00184 µM] | – |
| Cc1cc(S(=O)(=O)c2cc3ccc(O)c(C)c3oc2=O)ccc1F | 8.19% [at 0.00184 µM] | – |
| COc1ccc(OC(C)C(=O)NCCc2nc3ccccc3[nH]2)cc1 (configuration not stated) | -4.17% | – |
| CN1CCc2ccccc2C1Cc1ccccc1NC(=O)c1sc2ccccc2c1Cl (configuration not stated) | – | 8.28 µM (active) |
| Cc1csc(NC(=O)CSc2nnc(-c3cccnc3)o2)n1 | 6.46% | – |
| Cc1ccc(C)c(N2CCN(C(=O)CCCCn3c(=O)[nH]c4ccccc4c3=O)CC2)c1 | 46.1% | – |
| CCOC(=O)c1ccc(NC(=S)N2CCN(c3ccccn3)CC2)cc1 | 15% | – |
| COc1ccc(C2Nc3ccccc3C(=O)N2c2ccc(F)cc2)cc1Cn1nnc2ccccc21 (configuration not stated) | – | 6.57 µM (active) |
| O=C(NCCN1CCOCC1)c1ccc(/C=C2\Sc3ccccc3N(Cc3ccc(F)cc3)C2=O)cc1 | – | 11.7 µM (active) |
| CC(C)Oc1ccc(CCc2n[nH]c(=S)n2Cc2ccccc2)cc1 | – | 2.08 µM (active) |
| COc1ccc(Nc2nc(NCc3ccco3)nc(N/N=C/c3ccccc3Cl)n2)cc1 | – | 10.4 µM (active) |
| Cc1ccccc1OCc1nnc(SCC(=O)N2c3ccccc3Sc3ccc(Cl)cc32)o1 | – | 10.4 µM (active) |
| COc1cccc(-n2cc(C(=O)O)c3ccccc3c2=O)c1 | -2.63% | – |
| Cc1nnc(SCC(=O)NCCOc2ccc(Cl)cc2)n1-c1ccccc1 | -17.2% | – |
| O=C(NC(=S)Nc1ccccc1N1CCCCC1)c1ccc(F)cc1 | – | 8.28 µM (active) |
| Cc1cccn2c(=O)c3cc(C(=O)NCCN4CCOCC4)c(=N)n(Cc4cccnc4)c3nc12 | -6.49% | – |
| O=C(NCC1CCCO1)c1cc2c([nH]c3ccccc32)c(-c2ccc(F)cc2)n1 (configuration not stated) | – | 9.28 µM (active) |
| CCC(C)(C)NC(=O)CN(C(=O)CCC(=O)Nc1nccs1)c1ccc2c(c1)OCO2 | -19.2% | – |
| CC(C)c1ccc(C(=O)OC2CCOC2=O)cc1 (configuration not stated) | 11.3% | – |
| COc1cc(OC)c(C(=O)NCc2ccc3c(c2)OCO3)cc1OC | 0.912% | – |
| O=C(N/C(=C\c1ccc([N+](=O)[O-])cc1)C(=O)N1CCCCC1)c1ccco1 | 2.5% | – |
| COc1cc(CN2CCCN(C)CC2)c([N+](=O)[O-])cc1OC | 45% | – |
| Cc1cc(NC(=O)COc2ccc([N+](=O)[O-])cc2)no1 | -10.4% | – |
